According to PubChem BioAssay (Tox21):
Inconclusive results are not listed. Calls of active or inactive are those of the source. Unless noted, calls come from the whole dose curve; as a rule, active = well fitted curve in the direction sought with a large enough effect in the repeat runs; inconclusive = weak or mixed curves; inactive = no such curve, though single readings can be large; an effect the other way counts as inactive or inconclusive.

Experiments:
[1] = qHTS assay to identify aromatase inhibitors - cell viability counter screen (AID 743084);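 note: cells stimulated with testosterone during compound exposure; nearly all actives have a fitted effect of over 55% in size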
[2] = biological target: Aryl hydrocarbon receptor (Homo sapiens) (UniProt P35869); assay: qHTS assay to identify small molecule that activate the aryl hydrocarbon receptor (AhR) signaling pathway (AID 743085);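 note: HG2L7.5c1 human HepG2 liver cells with stably integrated DRE-driven firefly reporter; series mostly up to about 70 µM; nearly all actives have a fitted effect of over 15% in size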
Method in brief: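 24 h compound exposure, 37C, HepG2-derived HG2L7.5c1 cells with DRE-responsive luciferase. Readouts: fluorescence viability, then luminescence at room temperature after 30 min.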

[3] = qHTS assay to identify small molecule that activate the aryl hydrocarbon receptor (AhR) signaling pathway - cell viability counter screen (AID 743086);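 note: HepG2 liver cells carrying the AhR DRE luciferase reporter; series mostly up to about 70 µM; nearly all actives have a fitted effect of over 45% in size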
Method in brief: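 HepG2-AhR-luc (HG2L7.5c1) cells, 4000/well, were preincubated 5 h at 37C, exposed to compound in qHTS format for 24 hr at 37C, then given CellTiter-Fluor for 30 min; viability was read as fluorescence in the reporter wells.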

[4] = biological target: Peroxisome proliferator-activated receptor gamma (Homo sapiens) (UniProt P37231); assay: qHTS assay to identify small molecule agonists of the peroxisome proliferator-activated receptor gamma (PPARg) signaling pathway (AID 743094; active = well fitted activation curve with a large enough effect in the signal ratio in the repeat runs, not every such curve was filed as active; the % refers to the signal ratio)
Method in brief: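 Fluorescence-based beta-lactamase readout in HEK293H PPARg UAS-bla cells after 17 h compound exposure (37C) and 1 h B/G FRET substrate incubation at room temperature.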

[5] = biological target: Peroxisome proliferator-activated receptor gamma (Homo sapiens) (UniProt P37231); assay: qHTS assay to identify small molecule antagonists of the peroxisome proliferator-activated receptor gamma (PPARg) signaling pathway (AID 743191; calls by dose curve; note: series mostly up to about 63 µM; nearly all actives have a fitted effect of over 30% in size)
Method in brief: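 GeneBLAzer PPARg UAS-bla HEK293H cells carrying a UAS-driven beta-lactamase reporter were plated at 3000 cells/well, preincubated 5 h at 37C, then given compound for 17 h at 37C; LiveBLAzer B/G FRET substrate was read after 1 h at room temperature.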

[6] = qHTS assay to identify small molecule antagonists of the peroxisome proliferator-activated receptor gamma (PPARg) signaling pathway - cell viability counter screen (AID 743194); note: nearly all actives have a fitted effect of over 55% in size
Method in brief: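 PPARg-UAS-bla HEK293H cells were plated, rested 5 h at 37 C, then treated with compounds plus rosiglitazone (50 nM final) for 17 h at 37 C; viability was then read by CellTiter-Glo luminescence after 30 min at room temperature.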

[7] = qHTS assay for small molecule agonists of the antioxidant response element (ARE) signaling pathway (AID 743202; active = well fitted activation curve with a large enough effect in the signal ratio in the repeat runs, not every such curve was filed as active; the % refers to the signal ratio)
Method in brief: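 Following a 16 h, 37 C exposure of reporter HepG2 cells (ARE-driven beta-lactamase, 2,000 cells/well) to compounds, FRET substrate was applied for 2 h at room temperature and fluorescence intensity recorded.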

[8] = qHTS assay for small molecule agonists of the antioxidant response element (ARE) signaling pathway - cell viability counter screen (AID 743203; calls by dose curve; note: nearly all actives have a fitted effect of over 55% in size)
Method in brief: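 Parallel cytotoxicity read-out for the ARE-bla screen: HepG2 reporter cells, 16 hrs with compounds, then CellTiter-Glo luminescence.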

[9] = qHTS assay for small molecule activators of the heat shock response signaling pathway - cell viability counter screen (AID 743209); note: nearly all actives have a fitted effect of over 50% in size
Method in brief: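 To flag cytotoxic compounds, HSE-bla HeLa cells plated at 1500 cells/well were dosed for 5 h at 37 C, followed by the reporter FRET read and then CellTiter-Glo, with luminescence recorded 30 min after reagent addition.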

[10] = qHTS assay for small molecule activators of the heat shock response signaling pathway (AID 743210; active = well fitted activation curve with a large enough effect in the signal ratio in the repeat runs, with a control signal flat, not every such curve was filed as active; the % refers to the signal ratio; note: series mostly up to about 63 µM)
Method in brief: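 Heat shock element–beta-lactamase HeLa reporter cells; qHTS with compounds for 5 h at 37 C; detection by FRET substrate fluorescence after 2.5 h at RT.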

[11] = biological target: Peroxisome proliferator-activated receptor delta (Homo sapiens) (UniProt Q03181); assay: qHTS assay to identify small molecule agonists of the peroxisome proliferator-activated receptor delta (PPARd) signaling pathway (AID 743212; calls by dose curve)
Method in brief: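 Beta-lactamase reporter read by fluorescence (LiveBLAzer B/G FRET, 2 h, room temperature). Test agents, in DMSO, incubated at 37 C with PPARd-bla HEK293H cells.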

[12] = qHTS assay to identify small molecule antagonists of the peroxisome proliferator-activated receptor delta (PPARd) signaling pathway - cell viability counter screen (AID 743213); note: nearly all actives have a fitted effect of over 50% in size
Method in brief: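 In this counter screen, HEK293H cells carrying a UAS-beta-lactamase reporter are co-treated with test compounds and 300 nM L165041 (final) for 17 h at 37 C; cell viability is quantified by CellTiter-Glo luminescence.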

[13] = biological target: Peroxisome proliferator-activated receptor delta (Homo sapiens) (UniProt Q03181); assay: qHTS assay to identify small molecule antagonists of the peroxisome proliferator-activated receptor delta (PPARd) signaling pathway (AID 743215; active = well fitted inhibition curve with a large enough effect in the signal ratio in the repeat runs, not every such curve was filed as active; the % refers to the signal ratio;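 note: cells stimulated with agonist L165041 at 300 nM final during compound exposure; series mostly up to about 62 µM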)
Method in brief: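 Screen format: qHTS, antagonist mode. HEK293H PPARd-bla cells received compound and 300 nM L165041 (final), 17 h, 37 C. Beta-lactamase detected via FRET substrate fluorescence, 2 h, room temperature.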

[14] = qHTS assay to identify small molecule agonists of the farnesoid-X-receptor (FXR) signaling pathway - cell viability counter screen (AID 743218); note: nearly all actives have a fitted effect of over 45% in size
Method in brief: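 Same-well cytotoxicity check on FXR-UAS-bla HEK 293T cells: 5 h attachment, 16 h compound at 37 C, CellTiter-Glo luminescence read at room temperature after 30 min.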

[15] = qHTS assay to identify small molecule antagonists of the farnesoid-X-receptor (FXR) signaling pathway - cell viability counter screen (AID 743221; active = well fitted cell-killing curve with a large enough effect in the repeat runs, not every such curve was filed as active; note: nearly all actives have a fitted effect of over 50% in size)
Method in brief: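 In GeneBLAzer FXR-UAS-bla HEK 293T cells stimulated with 50 uM chenodeoxycholic acid (final), compounds acted for 16 h at 37 C. Viability was assessed afterwards by CellTiter-Glo luminescence.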

[16] = biological target: Vitamin D3 receptor (Homo sapiens) (UniProt P11473); assay: qHTS assay to identify small molecule agonists of the vitamin D receptor (VDR) signaling pathway (AID 743222; calls by dose curve)
Method in brief: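 Using LiveBLAzer B/G FRET detection, agonism was scored in VDR-bla cells exposed overnight (16 h, 37C) to DMSO-dissolved compounds; substrate incubation was 2 h at room temperature.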

[17] = biological target: Vitamin D3 receptor (Homo sapiens) (UniProt P11473); assay: qHTS assay to identify small molecule antagonists of the vitamin D receptor (VDR) signaling pathway (AID 743223; active = well fitted inhibition curve with a large enough effect in the signal ratio in the repeat runs, not every such curve was filed as active; the % refers to the signal ratio)
Method in brief: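 Agonist 1alpha,25-dihydroxyvitamin D3 (3 nM in well) was added with each compound to VDR-bla cells preincubated 4 h. Cells stood 16 h at 37C, then FRET substrate 2 h at room temperature; fluorescence intensity recorded.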

[18] = biological target: Bile acid receptor (Homo sapiens) (UniProt Q96RI1); assay: qHTS assay to identify small molecule antagonists of the farnesoid-X-receptor (FXR) signaling pathway (AID 743217; active = well fitted inhibition curve with a large enough effect in the signal ratio in the repeat runs, not every such curve was filed as active; the % refers to the signal ratio)
Method in brief: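 Quantitative HTS, beta-lactamase reporter format: FXR-UAS-bla HEK 293T cells co-treated 16 h at 37 °C with compounds and 50 uM final chenodeoxycholic acid, then read by B/G FRET fluorescence.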

[19] = biological target: Bile acid receptor (Homo sapiens) (UniProt Q96RI1); assay: qHTS assay to identify small molecule agonists of the farnesoid-X-receptor (FXR) signaling pathway (AID 743220; active = well fitted activation curve with a large enough effect in the signal ratio in the repeat runs, not every such curve was filed as active; the % refers to the signal ratio)
Method in brief: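 FXR-UAS-bla HEK 293T cells carrying a UAS-driven beta-lactamase reporter were plated for 5 h at 37C/5% CO2, then exposed to DMSO-dissolved Tox21 10K compounds for 16 h at 37C. A LiveBLAzer B/G FRET substrate was loaded for 2 h at room temperature before fluorescence reading.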

[20] = qHTS assay to identify small molecule agonists of the peroxisome proliferator-activated receptor delta (PPARd) signaling pathway - cell viability counter screen (AID 743211); note: nearly all actives have a fitted effect of over 55% in size
Method in brief: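 Luminescent ATP viability assay (CellTiter-Glo, 30 min RT) in UAS-bla HEK293H cells carrying the PPAR delta reporter construct, 3000 cells/well, after a 17 h compound treatment at 37 C.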
% is set by controls: 0 for no effect and ±100 for the full control effect.

Chain of Bile acid receptor (Homo sapiens) (Q96RI1 whole entry, looked up): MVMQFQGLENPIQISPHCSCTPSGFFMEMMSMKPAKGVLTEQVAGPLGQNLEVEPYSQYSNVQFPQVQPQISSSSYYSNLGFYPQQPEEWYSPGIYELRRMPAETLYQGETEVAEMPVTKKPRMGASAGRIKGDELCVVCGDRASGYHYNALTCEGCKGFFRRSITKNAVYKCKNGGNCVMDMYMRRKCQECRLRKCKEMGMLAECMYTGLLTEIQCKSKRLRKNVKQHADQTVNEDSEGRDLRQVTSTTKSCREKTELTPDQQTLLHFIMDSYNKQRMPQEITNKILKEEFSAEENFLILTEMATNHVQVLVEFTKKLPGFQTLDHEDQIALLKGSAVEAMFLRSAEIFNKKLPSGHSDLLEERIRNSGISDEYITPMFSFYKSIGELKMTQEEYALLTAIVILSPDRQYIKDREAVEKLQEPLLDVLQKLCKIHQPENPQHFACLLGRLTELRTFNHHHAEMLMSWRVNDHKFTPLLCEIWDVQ
Chain of Peroxisome proliferator-activated receptor gamma (Homo sapiens) (P37231 whole entry, looked up): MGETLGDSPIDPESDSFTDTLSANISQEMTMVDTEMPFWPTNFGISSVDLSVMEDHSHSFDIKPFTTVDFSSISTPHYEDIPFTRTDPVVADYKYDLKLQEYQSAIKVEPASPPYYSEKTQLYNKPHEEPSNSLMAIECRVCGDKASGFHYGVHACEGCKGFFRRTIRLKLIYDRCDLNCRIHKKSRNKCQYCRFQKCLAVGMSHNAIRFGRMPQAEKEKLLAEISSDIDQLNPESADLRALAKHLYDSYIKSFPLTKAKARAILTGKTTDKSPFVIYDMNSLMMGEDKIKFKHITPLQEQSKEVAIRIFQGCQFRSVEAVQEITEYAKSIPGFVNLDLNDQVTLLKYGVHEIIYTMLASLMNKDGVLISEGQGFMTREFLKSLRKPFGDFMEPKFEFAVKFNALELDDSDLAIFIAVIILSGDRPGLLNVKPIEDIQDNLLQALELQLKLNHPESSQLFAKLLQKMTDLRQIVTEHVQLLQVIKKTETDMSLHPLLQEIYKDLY
Chain of Vitamin D3 receptor (Homo sapiens) (P11473 whole entry, looked up): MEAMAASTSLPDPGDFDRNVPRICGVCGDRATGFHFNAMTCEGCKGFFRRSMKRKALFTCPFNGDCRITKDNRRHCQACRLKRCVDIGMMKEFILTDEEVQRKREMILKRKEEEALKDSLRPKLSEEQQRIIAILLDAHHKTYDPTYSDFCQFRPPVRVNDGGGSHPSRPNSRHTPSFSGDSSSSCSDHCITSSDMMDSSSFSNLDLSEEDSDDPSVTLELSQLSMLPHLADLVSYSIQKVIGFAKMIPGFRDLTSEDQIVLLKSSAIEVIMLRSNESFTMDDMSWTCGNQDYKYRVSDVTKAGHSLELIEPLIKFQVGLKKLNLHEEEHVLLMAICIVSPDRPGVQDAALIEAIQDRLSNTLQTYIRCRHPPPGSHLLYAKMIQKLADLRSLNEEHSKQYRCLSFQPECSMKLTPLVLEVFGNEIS
Chain of Peroxisome proliferator-activated receptor delta (Homo sapiens) (Q03181 whole entry, looked up): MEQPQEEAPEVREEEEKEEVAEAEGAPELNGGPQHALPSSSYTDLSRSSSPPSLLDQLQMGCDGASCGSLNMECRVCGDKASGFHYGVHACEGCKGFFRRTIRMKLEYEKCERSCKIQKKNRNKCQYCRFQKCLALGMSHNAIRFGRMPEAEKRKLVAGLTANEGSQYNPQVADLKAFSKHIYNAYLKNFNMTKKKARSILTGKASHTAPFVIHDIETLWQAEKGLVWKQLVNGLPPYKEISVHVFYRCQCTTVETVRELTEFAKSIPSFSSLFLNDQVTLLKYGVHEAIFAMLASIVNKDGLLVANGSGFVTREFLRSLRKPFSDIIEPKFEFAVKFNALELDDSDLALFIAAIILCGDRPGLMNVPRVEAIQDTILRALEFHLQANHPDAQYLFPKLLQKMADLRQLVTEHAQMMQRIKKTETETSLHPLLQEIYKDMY
Chain of Aryl hydrocarbon receptor (Homo sapiens) (P35869 whole entry, looked up): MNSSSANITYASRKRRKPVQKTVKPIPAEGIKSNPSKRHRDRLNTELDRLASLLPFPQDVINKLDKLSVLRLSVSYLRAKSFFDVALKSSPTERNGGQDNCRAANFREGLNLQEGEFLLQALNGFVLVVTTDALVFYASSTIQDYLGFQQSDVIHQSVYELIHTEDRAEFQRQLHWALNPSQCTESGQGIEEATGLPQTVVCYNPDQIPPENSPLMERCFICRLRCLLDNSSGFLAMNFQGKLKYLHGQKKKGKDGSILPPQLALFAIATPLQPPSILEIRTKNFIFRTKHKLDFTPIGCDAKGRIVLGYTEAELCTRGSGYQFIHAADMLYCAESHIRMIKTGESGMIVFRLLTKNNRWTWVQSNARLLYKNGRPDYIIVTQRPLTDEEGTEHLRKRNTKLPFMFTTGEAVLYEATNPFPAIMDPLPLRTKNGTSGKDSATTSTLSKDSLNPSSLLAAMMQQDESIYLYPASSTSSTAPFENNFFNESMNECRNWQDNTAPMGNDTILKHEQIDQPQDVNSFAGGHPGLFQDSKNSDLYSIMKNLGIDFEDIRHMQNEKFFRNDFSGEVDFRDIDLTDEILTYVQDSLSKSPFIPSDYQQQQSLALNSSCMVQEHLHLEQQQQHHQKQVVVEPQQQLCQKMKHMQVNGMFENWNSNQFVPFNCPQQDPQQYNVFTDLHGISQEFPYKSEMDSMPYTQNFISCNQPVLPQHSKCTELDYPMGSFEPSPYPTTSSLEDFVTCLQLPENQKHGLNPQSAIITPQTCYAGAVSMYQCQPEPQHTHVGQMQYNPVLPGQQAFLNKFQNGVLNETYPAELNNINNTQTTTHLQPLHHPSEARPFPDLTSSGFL

CCN(CC)CCO
inactive: outcome [1] | Potency [2] | outcome [3] | outcome [4] | Potency [5] | outcome [6] | Potency [7] | outcome [8] | outcome [9] | outcome [10] | outcome [11] | outcome [12] | Potency [13] | outcome [14] | outcome [15]

CN(C)CCO
inactive: outcome [1] | Potency [2] | outcome [3] | outcome [4] | Potency [5] | outcome [6] | Potency [7] | outcome [8] | outcome [9] | outcome [10] | outcome [11] | outcome [12] | Potency [13] | outcome [14] | outcome [15] | outcome [16] | outcome [17]

CCCCN(CC)C(=O)SCCC
inactive: outcome [1] | Potency [2] | outcome [3] | outcome [4] | Potency [5] | outcome [6] | Potency [7] | outcome [8] | outcome [9] | outcome [10] | outcome [11] | outcome [12] | Potency [13] | outcome [18] | outcome [14] | outcome [19] | outcome [16] | outcome [17]

CCN(CC)c1ccccc1
inactive: outcome [1] | Potency [2] | outcome [3] | outcome [4] | Potency [5] | outcome [6] | Potency [7] | outcome [8] | outcome [9] | outcome [10] | outcome [20] | outcome [12] | outcome [18] | outcome [14] | outcome [19] | outcome [15] | outcome [16] | outcome [17]

CCOP(=S)(OCC)SCCSCC
inactive: outcome [1] | Potency [2] | outcome [3] | outcome [4] | Potency [5] | outcome [6] | Potency [7] | outcome [8] | outcome [9] | outcome [10] | outcome [20] | outcome [11] | outcome [12] | Potency [13] | outcome [14] | outcome [15]

c1ccc(-c2ccccc2)cc1
inactive: outcome [1] | Potency [2] | outcome [3] | outcome [4] | Potency [5] | outcome [6] | Potency [7] | outcome [8] | outcome [9] | outcome [10] | outcome [20] | outcome [11] | outcome [12] | Potency [13] | outcome [18] | outcome [14] | outcome [19]

CCNc1nc(NC(C)C)nc(SC)n1
inactive: outcome [1] | Potency [2] | outcome [3] | outcome [4] | Potency [5] | outcome [6] | Potency [7] | outcome [8] | outcome [9] | outcome [10] | outcome [20] | outcome [11] | outcome [12] | Potency [13] | outcome [14] | outcome [15] | outcome [16] | outcome [17]

CC1OC(C)OC(C)O1 (centres undefined)
inactive: outcome [1] | Potency [2] | outcome [3] | outcome [4] | Potency [5] | outcome [6] | Potency [7] | outcome [8] | outcome [9] | outcome [10] | outcome [11] | outcome [12] | Potency [13] | outcome [18] | outcome [14] | outcome [19] | outcome [15]

CCCN(CCC)c1c([N+](=O)[O-])cc(C(F)(F)F)cc1[N+](=O)[O-]
inactive: outcome [1] | Potency [2] | outcome [3] | outcome [4] | Potency [5] | outcome [6] | Potency [7] | outcome [8] | outcome [9] | outcome [10] | outcome [20] | outcome [11] | outcome [12] | Potency [13] | outcome [18] | outcome [14] | outcome [19] | outcome [16] | outcome [17]

CN(C)N=O
inactive: outcome [1] | Potency [2] | outcome [3] | outcome [4] | Potency [5] | outcome [6] | Potency [7] | outcome [8] | outcome [9] | outcome [10] | outcome [20] | outcome [12] | outcome [18] | outcome [14] | outcome [19] | outcome [16] | outcome [17]

Clc1cccc(Cl)c1Cl
inactive: outcome [1] | Potency [2] | outcome [3] | outcome [4] | Potency [5] | outcome [6] | Potency [7] | outcome [8] | outcome [9] | outcome [10] | outcome [20] | outcome [11] | outcome [12] | Potency [13] | outcome [14] | outcome [16] | outcome [17]

C=C(C)CCl
inactive: outcome [1] | Potency [2] | outcome [3] | outcome [4] | ratio activity, negative = inhibition [5] -4.46% [at 5.95 µM] | outcome [6] | Potency [7] | outcome [8] | outcome [9] | outcome [10] | outcome [20] | outcome [11] | outcome [12] | Potency [13] | outcome [18] | outcome [14] | outcome [19] | outcome [15] | outcome [16] | outcome [17]

CC(=O)C=C(C)C
inactive: outcome [1] | Potency [2] | outcome [3] | outcome [4] | Potency [5] | outcome [6] | Potency [7] | outcome [8] | outcome [9] | outcome [10] | outcome [20] | outcome [12] | outcome [14] | outcome [16] | outcome [17]

CCCCCCCCCCCC#N
inactive: outcome [1] | Potency [2] | outcome [3] | outcome [4] | Potency [5] | outcome [6] | Potency [7] | outcome [8] | outcome [9] | outcome [10] | outcome [20] | outcome [11] | outcome [12] | Potency [13] | outcome [18] | outcome [14] | outcome [19] | outcome [16] | outcome [17]

CC(Br)C(=O)O (centres undefined)
inactive: outcome [1] | Potency [2] | outcome [3] | outcome [4] | Potency [5] | outcome [6] | Potency [7] | outcome [8] | outcome [9] | outcome [10] | outcome [20] | outcome [11] | outcome [12] | Potency [13] | outcome [14] | outcome [16] | outcome [17]

CC(C)C1(C)N=C(c2nc3ccccc3cc2C(=O)O)NC1=O (centres undefined)
inactive: outcome [1] | Potency [2] | outcome [3] | outcome [4] | Potency [5] | outcome [6] | Potency [7] | outcome [8] | outcome [9] | outcome [10] | outcome [11] | outcome [12] | Potency [13] | outcome [18] | outcome [14] | outcome [19] | outcome [15] | outcome [16] | outcome [17]
